Consider twelve compounds from PubChem BioAssay (Tox21).

Assay [1] can be described thus: qHTS assay to identify small molecule agonists of the vitamin D receptor (VDR) signaling pathway - cell viability counter screen (AID 743224). Note: series mostly up to about 63 µM; nearly all actives have a fitted effect of over 50% in size. Put shortly: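 Luminescence from CellTiter-Glo, read after 30 min at room temperature, reports viability of VDR-bla cells treated with compounds for 16 h at 37C in the wells used for the beta-lactamase FRET read.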
On the technique in general: Quantitative high-throughput screening tests each substance at several concentrations.

Assay [2] in a line: qHTS assay to identify small molecule antagonists of the vitamin D receptor (VDR) signaling pathway - cell viability counter screen (AID 743225). Note: nearly all actives have a fitted effect of over 50% in size. Put shortly: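 Luminescent cell viability (CellTiter-Glo) in VDR-bla HEK 293T cells after 16 h compound exposure at 37C in the presence of 3 nM final 1-alpha,25-dihydroxy vitamin D3.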
A short description of assay [3]: qHTS assay to identify small molecule agonists of the NFkB signaling pathway (AID 1159509; active = well fitted curve in the direction sought with a large enough effect in the signal ratio in the repeat runs, not every such curve was filed as active; the % refers to the signal ratio; note: series mostly up to about 61 µM). In a few lines: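 After overnight attachment, reporter cells received test compounds, DMSO or positive controls and were incubated 5 hr at 37 C. FRET substrate was then added for 1.5 hr at room temperature before dual-emission fluorescence reading.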
Assay [4] is described as follows: qHTS assay to identify small molecule agonists of the NFkB signaling pathway - cell viability counter screen (AID 1159515; calls by dose curve; note: series mostly up to about 61 µM; nearly all actives have a fitted effect of over 55% in size). In a few lines:
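Luminescence from CellTiter-Glo (30 min, room temperature) gives viability, measured in the same wells as the beta-lactamase reporter read. Cells were NFkB-bla ME-180, 2,000 per well, treated 5 hr with compounds.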

A short description of assay [5]: qHTS assay to identify small molecule agonists of the endoplasmic reticulum stress response signaling pathway (AID 1159516; active = well fitted activation curve with a large enough effect in the signal ratio in the repeat runs, not every such curve was filed as active; the % refers to the signal ratio). In a few lines: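 Read-out is beta-lactamase cleavage of a FRET substrate (405 nm excitation; 460 and 530 nm emissions) in ESRE-bla HeLa cells after a 5 hr compound exposure at 37 C. Substrate incubation ran 2 hr at room temperature.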
A short description of assay [6]: qHTS assay to identify small molecule antagonists of the retinoid-related orphan receptor gamma (ROR-gamma) signaling pathway - cell viability counter screen (AID 1159520). Note: nearly all actives have a fitted effect of over 50% in size. In a few lines:
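Tet-on ROR gamma CHO cells (1,000/well) were plated 4 hr, given compounds in DMSO for 2 hr at 37 C, then induced with 1 uM final doxycycline for 16 hr. Viability was read as ATP by CellTiter-Glo luminescence after 30 min.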

The target of assay [7] is Nuclear receptor ROR-gamma (Homo sapiens) (UniProt P51449). Kind of assay: qHTS assay to identify small molecule antagonists of the retinoid-related orphan receptor gamma (ROR-gamma) signaling pathway (AID 1159521; note: nearly all actives have a fitted effect of over 50% in size; note: potency is the fitted concentration of half-maximal effect). In a few lines: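 CHO cells expressing RORγ under a TET-on promoter, luciferase under RORE control. Dox 1 uM final, 16 h; compounds added 2 h prior. Luminescence decrease measured.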

Assay [8] in a line: qHTS assay to identify small molecule agonists of the AP-1 signaling pathway - cell viability counter screen (AID 1159525; calls by dose curve; note: nearly all actives have a fitted effect of over 55% in size). In a few lines: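 ME-180 AP-1-bla, 2500 cells/well, Opti-MEM + 0.5% dialyzed FBS; overnight 37 °C; cpd 15-pt titration, 5 h 37 °C; CellTiter-Glo 30 min RT; luminescence read; normalised to TOAB and DMSO controls.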
The nature of assay [9]: qHTS assay to identify small molecule agonists of the AP-1 signaling pathway (AID 1159526; calls by dose curve).
Assay [10] has as its target Retinoic acid receptor RXR-alpha (Homo sapiens) (UniProt P19793). Kind of assay: qHTS assay to identify small molecule agonists of the RXR signaling pathway (AID 1159527; calls by dose curve; note: nearly all actives have a fitted effect of over 35% in size). Put shortly: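 Beta-lactamase reporter assay, agonist format. Engineered HEK 293T line, charcoal-stripped FBS at 2%, overnight (16 hr) exposure, fluorescence at 460 and 530 nm after 405 nm excitation.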

The nature of assay [11]: qHTS assay to identify small molecule agonists of the RXR signaling pathway - cell viability counter screen (AID 1159529). In a few lines: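 Same-well viability check after the LiveBLAzer FRET read: CellTiter-Glo added, luminescence measured after 30 min at room temperature. Reporter HEK 293T cells had been treated with compounds for 16 hr following a 5 hr preincubation.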

Assay [12] is described as follows: qHTS assay to identify small molecule antagonists of the retinoid acid receptor (RAR) signaling pathway - cell viability counter screen (AID 1159551). Note: nearly all actives have a fitted effect of over 35% in size. In a few lines: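 Luminescent ATP quantitation (CellTiter-Glo) gave cell viability in C3RL4 cells exposed to test chemicals for 6 h at 37 C alongside 1 uM final retinol.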
Assay [13] is described as follows: qHTS assay to identify small molecule antagonists of the retinoic acid receptor (RAR) signaling pathway (AID 1159552; note: nearly all actives have a fitted effect of over 50% in size). Put shortly:
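Readout: luciferase luminescence, 30 min post-reagent at RT. Setup: C3RL4 RARE reporter cells, compounds plus retinol 1 uM final, 6 hr incubation at 37 C and 5% CO2.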

Assay [14] can be described thus: qHTS assay to identify small molecule agonists of the retinoic acid receptor (RAR) signaling pathway (AID 1159553). Put shortly: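 Luminescence from a RARE-driven luciferase reporter in C3RL4 cells served as the read-out, measured after 30 min with detection reagent at room temperature. Compounds in DMSO were applied for 6 hr at 37 C following overnight seeding.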

The nature of assay [15]: qHTS assay to identify small molecule agonists of the endoplasmic reticulum stress response signaling pathway - cell viability counter screen (AID 1159517; calls by dose curve). Put shortly:
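Luminescence readout: CellTiter-Glo, 30 min RT, same wells as the ESRE-bla reporter read. HeLa ESRE-bla, 1,500 cells/well, o/n 37 C; cpd 5 hr 37 C/5% CO2.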

A short description of assay [16]: qHTS assay to identify small molecule antagonists of the estrogen related receptor (ERR) signaling pathway - cell viability counter screen (AID 1224818).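 Note: series mostly up to about 46 µM; viability measured after 17.5 h of compound exposure.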 Put shortly:
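Multiplexed counter screen to separate cytotoxic compounds from true ERR modulators. ERR cells received DMSO-dissolved compounds after a 6 h pre-incubation, were exposed 17.5 h at 37 C, then assayed with CellTiter-Fluor fluorescence.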

Assay [17] is described as follows: qHTS assay to identify small molecule antagonists of the estrogen related receptor (ERR) signaling pathway (AID 1224819). Put shortly: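 Seed ERR cells 2,000/well; rest 6 h at 37 C/5% CO2; pin compounds in DMSO; incubate 18 h at 37 C; add One-Glo; wait 30 min at room temperature; measure luminescence.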
Assay [18] in a line: qHTS assay to identify small molecule agonists of the estrogen related receptor (ERR) signaling pathway (AID 1224820). Put shortly:
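Quantitative HTS of the LOPAC library used NTP ERR reporter cells treated 18 h at 37 C. Signal is luminescence after One-Glo addition and a 30 min room-temperature incubation.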

The subject of assay [19] is estrogen-related receptor alpha (ERRalpha) with PGC-1alpha coactivator, human. Kind of assay: qHTS assay to identify small molecule antagonists of the estrogen related receptor signaling pathway with the pleiotropic PPARgamma coactivator (PGC) (AID 1224821; calls by dose curve). In a few lines:
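Quantitative HTS for antagonism: PGC/ERR cells received compounds after 6 h attachment and were incubated 18 h at 37 C, with luminescence (One-Glo) as the endpoint.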

Assay [20] in a line: qHTS assay to identify small molecule antagonists of the estrogen related receptor signaling pathway with the pleiotropic PPARgamma coactivator (PGC) cell viability counter screen (AID 1224822;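 note: series mostly up to about 46 µM; viability read after 17.5 h compound exposure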). Put shortly:
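Cells: PGC/ERR, 2,000/well, 1536-well format. Pre-incubation 6 h, 37 C/5% CO2. Compound exposure 17.5 h, 37 C. Detection: CellTiter-Fluor, 30 min, fluorescence.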

Results filed as inconclusive are left out. Active and inactive are the calls of the source. Unless noted, calls come from the whole dose curve; as a rule, active = well fitted curve in the direction sought with a large enough effect in the repeat runs; inconclusive = weak or mixed curves; inactive = no such curve, though single readings can be large; an effect the other way counts as inactive or inconclusive.

Retinoic acid receptor RXR-alpha (Homo sapiens), sequence (P19793 whole entry, looked up): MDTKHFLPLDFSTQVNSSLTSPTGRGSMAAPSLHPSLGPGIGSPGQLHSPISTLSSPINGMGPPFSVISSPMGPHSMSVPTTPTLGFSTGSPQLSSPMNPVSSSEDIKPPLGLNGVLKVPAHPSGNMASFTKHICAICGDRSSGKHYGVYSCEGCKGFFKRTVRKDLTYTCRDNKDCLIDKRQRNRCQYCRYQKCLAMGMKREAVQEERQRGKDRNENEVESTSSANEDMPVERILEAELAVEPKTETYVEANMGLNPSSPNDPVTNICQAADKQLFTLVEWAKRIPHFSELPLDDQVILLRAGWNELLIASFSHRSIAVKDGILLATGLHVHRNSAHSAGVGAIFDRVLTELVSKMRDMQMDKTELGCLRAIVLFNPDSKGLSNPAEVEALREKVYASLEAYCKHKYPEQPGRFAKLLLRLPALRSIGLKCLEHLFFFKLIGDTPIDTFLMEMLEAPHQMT

For `C/C=C/C=O`, the Potency entry in assay [1], in assay [2], in assay [4], in assay [6], in assay [7] and in assay [8] was “inactive” throughout. The Potency entry in assay [10], in [11], in assay [12], in [13] and in [14] was “inactive” each time. The outcome in assay [3], in [5] and in assay [9] was inactive.
As to `CO/C=C(/C(=O)OC)c1ccccc1COc1cccc(C(F)(F)F)n1`, the result in assay [3], in [5] and in [9] was inactive. Also, the Potency entry in assay [4], in assay [15], in assay [8], in assay [11] and in [14] was “inactive” in each case. For the same compound, the Potency in assay [7] is 0.769 µM (active).
Turning to `CC(C)O.CC(C)O.OCCN(CCO)CCO.OCCN(CCO)CCO.[Ti]`, the Potency entry in assay [1], in assay [4], in assay [15], in assay [8], in assay [10] and in assay [11] was “inactive” in each case. The Potency result in assay [12] and in [14] was “inactive” each time. For the same compound, the call in [3] and in assay [5] was inactive.
Take `O=C(O)COc1ccc(Cl)cc1`: the Potency entry in assay [1], in assay [2], in assay [4], in [6], in assay [8] and in assay [11] was “inactive” throughout. For the same compound, the Potency result in [12] and in [14] was “inactive” each time. Further, the call in [3], in assay [5] and in assay [9] was inactive.
Take `COc1cc(Cl)c(OC)cc1Cl`: the Potency entry in [1], in [2], in assay [4], in [6], in [8] and in assay [10] was “inactive” each time. For the same compound, the Potency entry in assay [12], in assay [13] and in assay [14] was “inactive” each time. Moreover, the compound was called inactive in assay [3] and in assay [5].
With `CC(Cl)C(C)Cl` (centres undefined), the Potency entry in assay [1], in [2], in assay [4], in [6], in assay [7] and in [8] was “inactive” each time. Moreover, the Potency result in [10], in assay [11], in assay [12] and in [13] was “inactive” each time. For the same compound, the call in assay [3], in assay [5] and in assay [9] was inactive.
For the compound `CC(C)N(C(=O)COc1nnc(C(F)(F)F)s1)c1ccc(F)cc1`, the Potency result in assay [2], in assay [4], in [6], in [8], in [12] and in assay [13] was “inactive” each time. The result in assay [3], in assay [5] and in assay [9] was inactive.
On to `COC(C)(C)CCC[C@H](C)C/C=C/C(C)=C/C(=O)OC(C)C`, for which the call in assay [3], in assay [5] and in assay [9] was inactive. In addition, the Potency entry in assay [4], in assay [6], in [7], in assay [8], in assay [11] and in assay [12] was “inactive” each time. Besides, the Potency result in assay [13] and in [14] was “inactive” throughout.
As for `COP(=S)(OC)Oc1ccc([N+](=O)[O-])cc1Cl`, the Potency entry in assay [1], in assay [2], in [4], in [6], in assay [8] and in assay [12] was “inactive” each time. The compound was called inactive in [3], in assay [5] and in assay [9]. In assay [7], the Potency was 43.3 µM (active).
Take `CC/C(=N\OC/C=C/Cl)C1=C(O)CC(C2CCOCC2)CC1=O` (centres undefined): the Potency entry in assay [1], in [2], in [4], in assay [6], in [7] and in assay [8] was “inactive” each time. Further, the Potency result in [10], in assay [11] and in [12] was “inactive” in each case. In addition, the compound was classed as inactive in assay [3], in assay [5] and in assay [9].
For `COCCOCCO`, the Potency entry in assay [2], in [4], in assay [6], in [7], in assay [12] and in [14] was “inactive” throughout. The Potency entry in assay [19] and in assay [20] was “inactive” each time. Further, the compound was called inactive in [3], in assay [5], in [16], in assay [17] and in assay [18].
Consider `C[C@]12CC[C@H]3[C@@H](CCC4=CC(=O)CC[C@@H]43)[C@@H]1CC[C@@H]2OC(=O)CCC1CCCCC1`, for which the Potency entry in assay [1], in [2], in [4], in [6], in [8] and in assay [11] was “inactive” in each case. Besides, the Potency result in assay [12] and in assay [14] was “inactive” throughout. Further, the compound was classed as inactive in assay [3], in assay [5] and in assay [9].
